Data taken from PubChem BioAssay AID1508600 (Functional Genomics Laboratory (NCATS/FGL), 2020).
About 3,700 (7%) of roughly 53,000 sequences were called active.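 The calls were made as follows: active = gene knockdowns whose robust z-score for IL-1 alpha signal is at least 2 or at most -2, so actives lie on both sides; inactive = the rest.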 Shown is part of a subset that was picked to be rich in actives.

Assay: Components of the Cytosolic LPS Sensing Pathway: Gene Identification via Genome-wide siRNA Screen;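 also: robust z of the log signal after scaling to non-targeting control siRNA wells of the plate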
Details: RAW264.7 macrophages, IL-1a HTRF, actives lie on both sides, screened at 100 nM (by protocol), cells primed 5 h with Pam3CSK4 first
Procedure, shortened: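 Knockdown: 100 nM siRNA, 48h, RAW264.7. Stimulation: Pam3CSK4 5 h, then LipidA via TransIT-TKO 24 h. Output: supernatant IL-1a HTRF, negative-control-normalized, log robust z-score; viability by CellTiter-Glo.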
With GGCAGAACCCUUUGAUGACTT against Fos the z-score was -0.0931 (inactive). For GGGAGUUCCAAUCAUUCUUTT against 2200002J24Rik, the z-score was 0.667 (inactive). In the case of CCCACAAGUUUCAUCUGACTT against Aknaos, the z-score is reported as -0.164 (inactive). For GCACACUACAACGUAUCACTT against Stpg2, the z-score was 1.31 (inactive). For GGUAACUUCCCAGGAGGGATT against Bcl9, the z-score was 0.549 (inactive). In the case of CCGAGAACAGUUGAAGAAGTT against Srbd1, the z-score is reported as 0.174 (inactive). In the case of GGAGUCGAAUCUUCUCUAATT against Taco1, the z-score is reported as -1.07 (inactive). In the case of GGAUGUUUUAACUUGGAAATT against Sema5a, the z-score is reported as 2.25 (active). With GCUGAGUUCAUUGCAAUGCTT against Cyp4a12b the z-score was 0.274 (inactive). In the case of GGACUUCAUGGGUCGCUUUTT against Gstm2, the z-score is reported as -0.185 (inactive). With GGUGCUAGGAAUGAACGGGTT against Ripply1 the z-score was 0.478 (inactive). In the case of GGCCAAGAAAAAAGAAAGATT against Slc22a2, the z-score is reported as 0.126 (inactive). For CGCAAGAUACCAACACUUATT against Flad1, the z-score was -0.487 (inactive). For GCUCGAACAUAGCAGCAAGTT against BC061195, the z-score was -2.11 (active). With GCAAAAGCGGGUCAAAAAATT against Lrrc72 the z-score was 2.27 (active). In the case of GGGACAUGUUUUGAUAAAGTT against Yy1, the z-score is reported as -0.591 (inactive). With GGAUCCAGAACUAAAAAUCTT against Pcdhga2 the z-score was 0.193 (inactive). With GGAAAUCAUCUAUUCGGACTT against Klrc1 the z-score was 2.62 (active). For GGAGGAAAAUGUCCUUGUUTT against Pth, the z-score was 0.25 (inactive). For GGACUAAGAUUUGUGUUAGTT against Ccdc127, the z-score was 2.15 (active). In the case of GGAGGGACAUGAUUUUGAATT against Pfkfb2, the z-score is reported as 2.22 (active). For GGAAAAGUGACGGUAUCUATT against Rpsa, the z-score was -2.04 (active). In the case of GGGAGGUGCAGAUAGGAUUTT against Csrp1, the z-score is reported as 0.912 (inactive). In the case of GGAUGGAAUGCAGAAACGATT against Pcp2, the z-score is reported as -0.061 (inactive). In the case of GGACUUGACCUCAAGGGAATT against Sox6, the z-score is reported as 2.35 (active). With CCAGAUGUUACGAAUGAAATT against Tmem209 the z-score was -1.65 (inactive). In the case of GGUGGUUUACCAAACGGUGTT against Ces2g, the z-score is reported as -0.00874 (inactive). In the case of GGCUGUGAGAACGAUGCAATT against Fam151a, the z-score is reported as -1.08 (inactive). For GGUGUCAACUUUAUUCUUUTT against Rab1a, the z-score was 0.813 (inactive). With GGAGAAAGAAAGCAGUUUUTT against 2310067E19Rik the z-score was 1.55 (inactive). In the case of GGUACUACUGUGGCUAAGCTT against 1700120K04Rik, the z-score is reported as 2.71 (active). In the case of GCGGCCUUCGAAGAUAUUCTT against Pnliprp2, the z-score is reported as -0.144 (inactive). For CAAGUACAAGCAGUUGACCTT against BC061237, the z-score was -0.0958 (inactive). For CCAAUAACUACUCAUACCCTT against Ints1, the z-score was 0.105 (inactive). For GGUCUCACAAAAACAGUUCTT against Casq2, the z-score was -0.317 (inactive). For GGUUUAAGCUUUUUGUGGATT against D130079A08Rik, the z-score was 0.0133 (inactive). For GGACUCUUUUGGACCUAAGTT against Hilpda, the z-score was -1.24 (inactive). For CUUGUCAAGUGAUGAAAUGTT against Xlr, the z-score was -0.546 (inactive). For GGUGCCCACUAACUUAGAATT against Tbx21, the z-score was 2.3 (active). In the case of GGUAUCCAGAUGAAAGAUGTT against Nlrp10, the z-score is reported as -1.13 (inactive). With GCUCUGUCUUCAGGUCAUUTT against Olfr1040 the z-score was -0.0484 (inactive). In the case of GGAUAUUGAUUGCUUUGUUTT against Uox, the z-score is reported as 1.41 (inactive). For GGAACAUUGGUGUUACAGCTT against Atp5j, the z-score was 2.29 (active). With GGCUCAAGUAUGAGAAUGATT against Krt15 the z-score was -0.859 (inactive). With GGAAGAAGCUCUAUGCUGATT against Fbxo9 the z-score was -0.589 (inactive). With GGAAAUGGAUCCAGAAUAUTT against Smarca1 the z-score was -1.12 (inactive). With GGACUUCAGAGUGGACAUUTT against Sec16b the z-score was -0.19 (inactive). In the case of “GGGAGUGAAUGUUUCACAUTT against Tmem116”, the z-score is reported as -1.56 (inactive). With GGAGCGAAGUGAUGAAUAATT against Prph2 the z-score was 0.0677 (inactive). For GGUGCUAAAGUCAAAAAACTT against Fras1, the z-score was 0.218 (inactive). With GGGUUUCACCCAAAGCCUUTT against Zfp354c the z-score was -1.41 (inactive). In the case of GCCUUAAUACUCACCAGGGTT against Zscan2, the z-score is reported as 0.702 (inactive). For UAAUGGCUGCUGUCUCCUGTT against Olfr441, the z-score was 0.405 (inactive). In the case of CGAGUAUUUUGAAAUCCUGTT against Cdcp3, the z-score is reported as 0.406 (inactive). In the case of CCACCUCCUCUCGAUACAATT against Zfp36, the z-score is reported as 0.993 (inactive). For CCAAAUGUAACUGGUGUAATT against Aif1l, the z-score was -0.69 (inactive). In the case of GGAAAAUGUUGAAGUGGAATT against Ndufa5, the z-score is reported as -0.805 (inactive). For GCCGCUAGCAUGGUCUAUUTT against Apoa5, the z-score was 2.51 (active). In the case of CCAAUCCAAACGAAGUUAATT against Rgs9, the z-score is reported as -0.977 (inactive). For GGAACACACCAUCAUCCAGTT against H2-Ea, the z-score was 1.29 (inactive). For GGCUCAGUCCCAUCAGCAUTT against Gdf7, the z-score was 0.524 (inactive). In the case of GGAAGAAGUAGCUAAAAACTT against Entpd4, the z-score is reported as 0.488 (inactive). For GGUUUCAUUUGGAUUUGCATT against Glyr1, the z-score was 0.491 (inactive). With CCGGAGUUGAAACCUAAAATT against Hmgn5 the z-score was 0.524 (inactive). In the case of GGCCAGAGCAUUUUCUUCATT against Pif1, the z-score is reported as 0.72 (inactive). For GGGUAACAGUGGUGAACCUTT against Col1a1, the z-score was 2.08 (active). In the case of GGAGUACGACUACUACGGUTT against Sfrp5, the z-score is reported as 0.83 (inactive). In the case of GGACUGGUUCUUCAGAUCCTT against Depp1, the z-score is reported as 3.31 (active). In the case of GGAGGAAAGACGAAUCAACTT against Clcn7, the z-score is reported as 1.44 (inactive).
